High-throughput results deposited in PubChem BioAssay by National Center for Advancing Translational Sciences (NCATS).
An excerpt weighted towards active compounds, which were near 21% of everything screened.
NS1 function inh = qHTS Assay for Inhibitors of Influenza NS1 Protein Function; 0.4% of 270,000 active; Potency, µM (titrated, usually from 46.1 µM); AID 2326, 2010; calls by dose curve; note: actives are rising curves; nearly all actives have a fitted effect of over 50% in size
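S. cerevisiae expressing influenza A NS1, grown in glucose, washed, then diluted 1:100 into pH 6.0 -URA galactose medium with 23 nl compound. Growth recovery read as OD600; NS1-free strain serves as control.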
Shiga toxin inh = A qHTS for Small Molecule Inhibitors of Shiga Toxin; Vero cells, Shiga toxin protein synthesis inhibition reporter; inhibition, % at 38.7 µM; 9.2% of 290,000 active; in the data active = inhibition mostly above about 28%, no sharp cut-off; inactive = mostly below about 43%
CHX counter = Cycloheximide Counterscreen for Small Molecule Inhibitors of Shiga Toxin | cell reporter, cycloheximide protein synthesis inhibition counterscreen | max response, % | 12% of 300,000 active | AID 2314, 2010; in the data active = max response mostly above about 13%, no sharp cut-off; inactive = mostly below about 14%; note: read at 38.3 µM for the half of the compounds with a filed dose
Pf growth 96h = Primary qHTS for delayed death inhibitors of the malarial parasite plastid, 96 hour incubation; P. falciparum luciferase reporter growth, 96 h; Potency, µM (doses to about 28.7 µM), most hits filed as inhibitors; 6.9% of 320,000 active; AID 504834, 2011
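96 h incubation, 37 C, 5% CO2, of luciferase-reporter P. falciparum-infected RBCs (2% hematocrit, 0.05% parasitemia final) with test compounds; endpoint luminescence.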
Pf growth 48h = Primary qHTS for delayed death inhibitors of the malarial parasite plastid, 48 hour incubation | P. falciparum luciferase growth in erythrocytes, 48 h | Potency, µM (series often up to 28.7 µM), usual class: inhibitors | 5.9% of 310,000 active
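Read-out is firefly luciferase luminescence from an integrated reporter in P. falciparum, so falling signal marks reduced parasite growth. Infected erythrocytes were at 2% hematocrit and 0.1% parasitemia (final) in Albumax-supplemented RPMI 1640.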
SARS PLpro yeast = qHTS of Yeast-based Assay for SARS-CoV PLP; AID 485353, 2010; 0.19% of 330,000 active; S. cerevisiae expressing SARS-CoV PLpro, growth rescue; Potency, µM (series often up to 32.9 µM), hits mostly activators; calls by dose curve; note: nearly all actives have a fitted effect of over 55% in size
Large screens that a line does not name were inactive. Unless noted, calls come from the whole dose curve; as a rule, active = well fitted inhibition curve with a large enough effect; inconclusive = small, poorly fitted or top-dose-only effect, or another doubt; inactive = no such curve, though single readings can be large or run the other way.

CCC(C)(C)NC(=O)C(c1ccc(OC)cc1)N(Cc1ccc(OC)cc1)C(=O)CCC(=O)Nc1cc(C)on1 (stereo not given)	Pf growth 48h inconclusive
COc1ccc(CN(C(=O)Cn2nnc(-c3ccc(C)o3)n2)C(C(=O)NCC2CCCO2)c2ccco2)cc1 (stereo not given)	CHX counter 16.7
CC12CCC(=O)N1c1ccccc1C(=O)N2c1ccccc1 (stereo not given)	none
Cc1cc(C(=O)NNc2c(Cl)cccc2Cl)n(C(C)(C)C)n1	Pf growth 96h inconclusive, Pf growth 48h inconclusive
O=C(NCCc1ccccc1)c1ccc(Cn2c(SCc3cccc(F)c3)nc3cccnc32)cc1	Pf growth 96h 3.3µM, Pf growth 48h 9.3µM (no result: NS1 function inh, Shiga toxin inh, CHX counter)
Cc1csc(NC(=O)C2=NN(c3ccccc3)C(=O)CC2)n1	Pf growth 96h inconclusive
O=C(Nc1ccc2nc(-c3ccccc3)oc2c1)c1ccco1	Shiga toxin inh 47, CHX counter 29, Pf growth 48h inconclusive
CCC1CCCCC1	none (no result: NS1 function inh, Pf growth 96h, Pf growth 48h, SARS PLpro yeast)
CC(=O)Nc1ccc(S(=O)(=O)c2ccc(C)cc2)cc1	Pf growth 48h inconclusive
Cc1ccc(C(=O)NCC(=O)OCC(=O)Nc2ccc(Cl)cn2)cc1	none (no result: NS1 function inh, Shiga toxin inh, CHX counter)
COCC(C)n1c(C)cc(C(=O)CSc2nc3ccccc3c(=O)[nH]2)c1C (stereo not given)	CHX counter 16, Pf growth 96h inconclusive, Pf growth 48h inconclusive
O=C(NCCc1cccs1)C1CC(c2c(Cl)cccc2Cl)=NO1 (stereo not given)	CHX counter 40, Pf growth 96h inconclusive
CN(C)C(=O)COc1ccc2c3c(c(=O)oc2c1)CCCC3	Pf growth 96h 9.28µM (no result: Shiga toxin inh)
O=C1N(Cc2cccc(Cl)c2)C[C@@H]2C[C@@H](c3cccc4ncccc34)N3CCC[C@@]123	Pf growth 48h 1.7µM
COc1ccc(C(C#N)c2ccc(=O)[nH]n2)cc1 (stereo not given)	none
CCOC(=O)C1(Cc2cccc(Cl)c2)CCCN(C(=O)c2cc(C)on2)C1 (stereo not given)	Shiga toxin inh 59, CHX counter 28
CCOC(=O)c1c(C)[nH]c(C)c1C(=O)CSc1nc2ccccc2c(=O)n1-c1ccccc1C	Pf growth 96h inconclusive, Pf growth 48h 10µM
CSc1ccccc1NC(=S)NCc1ccc(Cl)cc1	Shiga toxin inh 151, CHX counter 37, Pf growth 96h inconclusive
CN1CCN(c2ccc(NC(=O)c3ccc(-c4ccccc4F)o3)cc2)CC1	Pf growth 96h inconclusive (no result: NS1 function inh, Shiga toxin inh, CHX counter)
Cc1ccc(Cn2cccc2/C=N/NC(=S)Nc2ccc(C)cc2)cc1	Pf growth 48h inconclusive
CC[C@H](C)[C@@H](C(=O)NCCCCCCCCCCC(=O)N1CCNCC1)n1cc(CCCCN=C(N)N)nn1	Pf growth 96h 2.3µM, Pf growth 48h 2.9µM (no result: NS1 function inh, Shiga toxin inh, CHX counter)
O=C(CCNC(=O)c1ccccc1Cl)NCC(c1ccc(F)cc1)N1CCOCC1 (stereo not given)	none (no result: NS1 function inh, Shiga toxin inh, CHX counter)
COc1ccc(Cl)cc1S(=O)(=O)N1CCC(C(=O)NC2CC2)CC1	Pf growth 96h 8.3µM, Pf growth 48h inconclusive
Oc1ccc(/C=N/Nc2ccnc3cc(Cl)ccc23)cc1O	Pf growth 96h 0.74µM, Pf growth 48h 0.66µM
O=[N+]([O-])c1ccc(-c2csc(N3CCCCCC3)n2)cc1	CHX counter 17, Pf growth 96h inconclusive
Cc1ccccc1CCN(C(=O)c1csnn1)C(C(=O)NC1CCCC1)c1ccco1 (stereo not given)	Pf growth 48h inconclusive
Cc1ccc(S(=O)(=O)NCCn2cnc([N+](=O)[O-])n2)cc1	none
O=C(NCc1ccco1)c1ccc(Cl)c(S(=O)(=O)N2CCCC2)c1	Pf growth 96h 2.6µM, Pf growth 48h 9.3µM (no result: NS1 function inh, Shiga toxin inh, CHX counter)
NS(=O)(=O)c1ccc(NC(=O)CSc2nc3ccccc3nc2N2CCOCC2)cc1	none
CCCN1CCc2c(sc(NC(=S)NC(=O)c3ccccc3)c2C#N)C1	Shiga toxin inh 43, CHX counter 38, Pf growth 48h inconclusive (no result: NS1 function inh)
CCCn1cc(NC(=O)C2CC(c3cccc(Br)c3)=NO2)cn1 (stereo not given)	Pf growth 48h inconclusive (no result: Pf growth 96h)
COc1ccc(C)cc1NC(=O)C(=O)c1cn(CC(=O)N2CCCC2)c2ccccc12	Pf growth 96h 8.3µM, Pf growth 48h inconclusive
CCOC(=O)c1[nH]c2c(c1C)C(=O)CC(c1ccc(OCC)c(OC)c1)C2 (stereo not given)	none (no result: Pf growth 48h)
O=Nc1[nH]c(=O)c(/C=C(\O)c2ccccc2)nc1NO	Shiga toxin inh 62, CHX counter 59
Cc1cccc(NC(=O)CC2NCCNC2=O)c1 (stereo not given)	CHX counter 24 (no result: Pf growth 48h)
N=C(N)SCc1nc2ccccc2c(=O)n1-c1ccccc1	Shiga toxin inh 67.9, CHX counter 44.7
CC(C)NC(=O)/C(C#N)=C/c1ccc(N(C)C)o1	Shiga toxin inh 60, CHX counter 16
CCOC(=O)C1CCCN(C(=O)c2cc(Cl)ccc2NC(=O)C2=C(C)OCCS2)C1 (stereo not given)	Pf growth 48h 13µM
O=C(O)CCC(=O)N1CCN(c2ncccn2)CC1	Pf growth 96h inconclusive
Cc1ccc(N=Nc2ccc(N)cc2C)c(S(N)(=O)=O)c1	Shiga toxin inh 93.9, CHX counter 65.0
Cc1nc2nc(SCC(=O)NCCCN3CCOCC3)nn2c(C)c1Cc1ccccc1	Pf growth 96h 3.3µM, Pf growth 48h inconclusive (no result: NS1 function inh)
CCCCCC(=O)NNC1CC(=O)N(c2ccccc2)C1=O (stereo not given)	none
COCCNC(=O)c1ccc(N2CC3CC(C2)c2cccc(=O)n2C3)c(NC(=O)c2ccc(Br)o2)c1 (stereo not given)	none
COc1ccc2c(c1OC)C(=O)N1c3ccccc3C(=O)N(c3ccccc3)C21 (stereo not given)	Pf growth 96h 10.4µM, Pf growth 48h 13.1µM
Cc1cc(C)n2cc(CSc3ccc(Br)cc3)nc2n1	Shiga toxin inh 30.5, CHX counter 25.7 (no result: NS1 function inh)
Cc1sc2ncnc(OCC(=O)N3CCN(S(=O)(=O)c4ccc(Cl)cc4)CC3)c2c1C	CHX counter 10.1, Pf growth 48h inconclusive
O=c1nc(SCc2cccc(C(F)(F)F)c2)nc2ccccn12	Pf growth 96h inconclusive, Pf growth 48h inconclusive (no result: NS1 function inh)
CCc1nnc(NC(=O)CSc2nc3c(cc2C#N)CCC3)s1	Shiga toxin inh 70.2, CHX counter 32.0 (no result: Pf growth 96h)
Cc1ccccc1-c1nnn(CC(=O)Nc2ccc3c(c2)OCCO3)n1	Shiga toxin inh 141, CHX counter 58, Pf growth 96h inconclusive (no result: NS1 function inh)
CCOC(=O)C1(CCc2ccccc2)CCN(Cc2ccc(NC(C)=O)cc2)CC1	Pf growth 96h 4.15µM, Pf growth 48h inconclusive
CCOC(=O)N1CCC(Nc2ccc(N3C(=O)C4CCCCC4C3=O)cc2[N+](=O)[O-])CC1 (stereo not given)	none (no result: NS1 function inh)
OC[C@@H]1[C@@H](O)[C@H](O)[C@H]2[C@@H](O)CCN21	none (no result: NS1 function inh, Pf growth 96h, Pf growth 48h, SARS PLpro yeast)
Cc1cc(C(=O)NCCCn2ccnc2)cs1	none (no result: Pf growth 96h)
COc1ccc(OC)c(S(=O)(=O)N2CCC(c3nc4ccccc4[nH]3)CC2)c1	Pf growth 96h 10µM, Pf growth 48h inconclusive (no result: NS1 function inh, Shiga toxin inh, CHX counter)
Cc1ccc(-n2ncc3c2CCCC3NC(=O)CCN2CCCC2=O)cc1C (stereo not given)	Pf growth 96h inconclusive
CCCOc1ccc(/C=N/NC(=O)c2nnn(-c3nonc3N)c2-c2cccs2)cc1OC	Pf growth 96h 11.7µM, Pf growth 48h 13.1µM
COc1ccc(Nc2nc(N)c(C(=O)c3ccc(OC)cc3)s2)cc1	Pf growth 48h inconclusive
NS(=O)(=O)c1ccc(N/N=C/c2ccccc2C(=O)O)c([N+](=O)[O-])c1	none (no result: NS1 function inh)
CCOc1ccc(NC(=O)c2cc(SC)ccc2Cl)cc1	none
